dFosB act – activators of delta FosB homodimer, primary screen, biochemical, fluorescence polarization, TAMRA-CDK5 oligo, single point. Protein FosB (Mus musculus), P13346. purified delta FosB; percent of positive-control signal above neutral wells. activation, % at 25 µM. 0.99% of 340,000 active. AID 493131, 2011;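 active = mean activation above about 17%, with every replicate also reaching it, limit read from the data, passing the limit was not always enough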
Target sequence (P13346 whole entry, looked up): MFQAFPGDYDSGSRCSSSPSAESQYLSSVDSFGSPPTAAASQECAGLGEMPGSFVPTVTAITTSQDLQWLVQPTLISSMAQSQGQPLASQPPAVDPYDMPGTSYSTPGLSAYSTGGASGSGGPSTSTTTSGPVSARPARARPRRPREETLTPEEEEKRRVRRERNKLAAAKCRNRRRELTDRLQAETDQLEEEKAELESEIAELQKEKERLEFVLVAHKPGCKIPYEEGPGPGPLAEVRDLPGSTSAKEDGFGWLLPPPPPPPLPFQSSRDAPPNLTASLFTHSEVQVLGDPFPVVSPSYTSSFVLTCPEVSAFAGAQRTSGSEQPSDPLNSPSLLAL
MEKK2wt PB1 HTS – modulators of MEK5 binding to wildtype MEKK2, primary screen, biochemical, multiplex bead flow cytometry, Alexa488-MEK5. AID 1531, 2009. Alexa488-MEK5 binding to MEKK2 WT; actives lie on both sides. binding response (% of control), % at 10 µM. 1.1% of 290,000 active; in the data active = binding response below about 67% or above about 130%
MEKK3 PB1 HTS – modulators of MEKK3-MEK5 PB1 binding, primary screen, biochemical, wildtype MEKK3, multiplex bead flow cytometry, Alexa488-MEK5. AID 1529, 2009. bead-based flow cytometry, Alexa488-MEK5 binding to MEKK3; actives lie on both sides; 0 = blocked by unlabeled MEK5, 100 = vehicle. 1.4% of 290,000 active. Mitogen-activated protein kinase kinase kinase 3 (Homo sapiens), Q99759. binding response (% of control), % at 10 µM;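 active = binding response more than 3 SD above or below the average of its plate-row segment, actives on both sides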;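 note: Alexa488 bead fluorescence after subtracting the streptavidin-only scavenger bead signal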
DNA FID counter – compounds displacing fluorescent DNA intercalator, primary screen, artefact control for HCV NS3 helicase inhibitor project, biochemical, FID fluorescence; DNA fluorescent intercalator displacement; inhibition, % at 7.9 µM; 0.17% of 290,000 active; AID 1845, 2009; in the data active = inhibition above about 37%;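 note: 0% = vehicle and 100% = reference compound; higher means more ethidium bromide displaced from hairpin DNA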
MEKK2 mut-MEK5 – MEK5 binding signal on mutant MEKK2 PB1, primary screen, biochemical, multiplex bead flow cytometry, Alexa488-MEK5; Alexa488-MEK5 binding to MEKK2 mutant; percent response, % at 10 µM; 0.35% of 290,000 active; in the data active = percent response above about 24%, passing the limit was not always enough
* marks the source's active call; other numbers are inactive results; · = no result given; ! = a repeat was not active; [ ] = dose if it differs, or a comment. In the library only some 2.9% were active in any assay of this set; here they are far more common.

SMILES	dFosB act	MEKK2wt PB1 HTS	MEKK3 PB1 HTS	DNA FID counter	MEKK2 mut-MEK5
CCCCCSc1cc(OC)c(CCN(C)C)cc1OC	1	111	96	37*	2
CC1(C)C2CC=C(CN3CCOCC3)C1C2 (stereo not drawn)	1	101	99	91*	0
CN1CC[C@@]23CCCC[C@@H]2[C@@H]1Cc1ccc(O)cc13	3	104	115	2	0
Cc1ccccc1N1C(=O)/C(=C/c2ccco2)C(=O)NC1=S	·	80	82*[inhibitor]	8	-17
C/C=C1/CN2[C@@H]3C4CO[C@@H]3c3c([nH]c5cc(OC)ccc35)[C@@H]2CC14 (stereo partly drawn)	-2	115	112	·	7
CCN1CCN(c2cc(N3CCCC3)c(F)cc2[N+](=O)[O-])CC1	-1	114	159*	13	2
CC[N+](C)(CC)CCCCOc1ccc2c(c1)C(=O)c1cc(OCCCC[N+](C)(CC)CC)ccc1-2	49*	114	101	88*	10
C/C(=N\N1CCCCCC1)c1c(O)n(C)c(=O)n(C)c1=O	·	96	99	-1	6
CC(C)c1ccc(N2C(=O)NC(=O)/C(=C/C=C/c3ccco3)C2=O)cc1	-9	60*[inhibitor]	100	-21	36
CN1CCN(c2ccc(N)c(N3CCN(C)CC3)c2)CC1	56*	116	105	22	6
COc1ccc2c3c([nH]c2c1)C(C)NCC3 (stereo not drawn)	0	1.0*	94	-2	48
CC(C)(C)NC(=O)NC(=O)CN1CC=C(c2ccccc2)CC1	-6	123	128	-14	60*
Cc1cc2c(C(C)C)c(O)c(O)c(C=O)c2c(O)c1-c1c(C)cc2c(C(C)C)c(O)c(O)c(C=O)c2c1O	·	58*[inhibitor]	42*![inhibitor]	31	-5
CCCCCCN1CCN(c2ccc(Cl)cc2)CC1	-3	89	81	5	-9
Cc1ccc(NP(=O)(Oc2ccccc2F)Oc2ccccc2F)cc1	-11	97	101	-21	2
O=c1c(C=NCc2cccs2)c(O)n(C2CCCCC2)c(=O)n1C1CCCCC1	-8	101	102	-5	1
CC1(C)OC(c2ccccc2)=C/C(=C/C=C2C(=O)NC(=S)NC2=O)O1	·	-5.0*[inhibitor]	73*[inhibitor]	-3	-13
CCc1c(C)nc(N)nc1N1N=C1SCC(N)=O	-1	104	104	3	4
Cc1ccc(OP(=O)(O)Oc2ccc(C)cc2)cc1	0	100	100	-5	0
C[C@]12CCC(=O)C[C@H]1CC[C@@H]1[C@@H]2CC[C@]2(C)C(=O)CC[C@@H]12	-3	·	·	·	·
COc1ccc(CCn2c(O)c(C=Nc3ccc(NC(C)=O)cc3)c(=O)[nH]c2=O)cc1OC	23*	104	106	-8	0
CCOc1ccc(N=Cc2c(O)n(CCc3ccc(OC)c(OC)c3)c(=O)[nH]c2=O)cc1	3	111	119	-3	20
Cc1cc(/C=C2\C(=O)NC(=S)N(C)C2=O)c(C)n1C1CCCCC1	6	88	105	-5	7
COC(=O)C1=C(N)Oc2cc(C)oc(=O)c2C12C(=O)Nc1ccccc12 (stereo not drawn)	-3	98	99	4	-3
CN(C)C(=O)Oc1ccc2oc(=O)cc(-c3cc4ccccc4o3)c2c1	2	98	96	-42	-5
SMILES	dFosB act	MEKK2wt PB1 HTS	MEKK3 PB1 HTS	DNA FID counter	MEKK2 mut-MEK5
COC(=O)C1=C(c2cccc(OC)c2OC)C[C@@H]2CC[C@H]1N2C(=O)NCCCOC(C)C	1	99	102	·	3
NC(Cc1ccccc1)c1nn[nH]n1 (stereo not drawn)	3	·	·	·	·
CN1CCC(N(C)c2nc(-c3ccc([N+](=O)[O-])cc3)nc3ccccc23)CC1	30*	·	·	46*	·
CN1CC[C@]2(c3cccc(O)c3)Cc3nc4ccccc4cc3C[C@H]2C1	·	114	62*![inhibitor]	7	3
O=c1[nH]c(=S)n(Cc2ccc(F)cc2)c(O)c1C=NCc1ccc2c(c1)OCO2	40*	95	92	0	-17
CCCCC1(CCC)C(=O)NC(=S)NC1=O	-1	·	·	·	·
C[n+]1c(-c2ccccc2)c2cc(N)ccc2c2ccc(N)cc21	-221	104	89	38*	10
CN1CCN(c2cc(N3CCCC3)c([N+](=O)[O-])cc2F)CC1	7	111	105	15	6
CN1C(=O)C(=Cc2sc(=O)n(-c3ccccc3)c2N2CCCCC2)C(=O)N(C)C1=O	-9	99	97	-13	1
Cc1ccc(N=C(N(C)C)P(=O)(N(C)C)N(C)C)cc1	4	99	105	56*	-2
CN1CCN(c2nc3ccccn3c(=O)c2C=C2C(=O)N(C)C(=O)N(C)C2=O)CC1	4	111	135*	0	1
COc1ccc2[nH]c3c(c2c1)CCNC3C (stereo not drawn)	-6	111	103	-1	6
CC(C)(C)C(=O)OC[N+](C)(C)CCOC(=O)C(O)(c1ccccc1)C1CCCC1 (stereo not drawn)	-12	91	94	11	-13
O=C(Cn1ncc2c3ccccc3n(Cc3ccccc3F)c2c1=O)N1CCC2(CC1)OCCO2	3	97	97	-13	-3
CCN(CC)P(=O)(NC(=O)C(Cl)(Cl)Cl)N(CC)CC.[Cl-].[Cl-].[Cl-].[Nd+3]	41*	102	103	1	6
NC(Cc1ccc(O)cc1)C(=O)NN=Cc1ccc(N(CCCl)CCCl)cc1 (stereo not drawn)	32*	·	·	·	·
COC(=O)C1=CO[C@@H](C)[C@@H]2CN3CC[C@]4(C(=O)Nc5ccccc54)[C@@H]3C[C@H]12	1	98	138*	-30	19
CCCC(CCC)C(=O)OC[N+](C)(C)CCOC(=O)C(O)(c1ccccc1)C1CCCC1 (stereo not drawn)	5	104	99	41*	-4
O=c1c(C=NCCN2CCNCC2)c(O)n(C2CCCCC2)c(=O)n1C1CCCCC1	41*	104	83	-4	-2
Nc1ccc2ccc3cccc[n+]3c2c1	32*	109	98	19	3
C[N+]1(CCC(C(N)=O)(c2ccccc2)c2ccccc2)CCCCC1	·	116	110	·	7
O=C(Nc1nccs1)c1c(O)c2c(n(Cc3ccco3)c1=O)CCCC2	0	-4.0*	108	-5	5
CC(=O)Nc1ccc(OC(=O)N(C)C)cc1	-4	107	103	-2	-2
O=C(COc1ccc2ccccc2c1)N1CCN(CC2CC3C=CC2C3)CC1 (stereo not drawn)	-11	106	100	8	11

Screens as filed in PubChem BioAssay.
